# Sampled rows, rich in hits. Any-hit rate of the full collection: about 7.5%.
# ELG1 genotoxic: genotoxicity induction in ELG1-luciferase HEK293T cells | HEK293T ELG1-luciferase reporter, luminescence, 16 h | Potency, µM (highest dose often 46 µM), for inactives: at the highest dose activity change, positive = activation, hits mostly activators | hit rate 1.3% among 330,000 | AID 504466; note: % of control where 0% means no effect; nearly all actives have a fitted effect of over 60% in size
#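 Genotoxicity was scored as increased ELG1-luciferase reporter signal, measured by ONE-Glo luminescence (30 min, room temperature). Compound or vehicle exposure of the HEK293T reporter cells lasted 16 hr at 37°C.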
# Rab9 promoter act: activators of Rab9 promoter; Huh7 Rab9 promoter-luciferase reporter, luminescence, 24 h; Potency, µM (titrated, usually from 9.22 µM), for inactives: top-dose activation, negative = inhibition, hits mostly activators; hit rate 2.8% among 320,000; AID 485297; note: % of control where 0% means no effect; nearly all actives have a fitted effect of over 60% in size
#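 Rab9 promoter-driven luciferase in stably transfected Huh7 cells; 1500 cells/well rested 2 h, exposed to compound in DMSO for 24 h at 37 °C, 5% CO2. Luminescence read 10 min after adding luciferase reagent at ambient temperature.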
# KinaseGlo FLuc: blocks Kinase-Glo luciferase, a counter-screen artifact | Q27757 | Kinase-Glo luciferase, ATP luminescence, 8 min | Potency, µM (highest dose often 38.3 µM), for inactives: at the top dose activity change, negative = inhibition, usual class: inhibitors | hit rate 0.28% among 200,000; note: % is set by controls: 0 for no effect and ±100 for the full control effect; nearly all actives have a fitted effect of over 60% in size
#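 Substrate mix (final 50 mM imidazole pH 7.2, 50 mM KCl, 7 mM MgCl2, 10 uM ATP, 0.01% Tween 20, 0.05% BSA) plus pin-tool compound, then Kinase-Glo detection mix; 8 min ambient, luminescence read.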
# NPC1 promoter act: activates the NPC1 promoter. Huh7 NPC1 promoter luciferase reporter, 24 h. Potency, µM (doses to about 9.22 µM), for inactives: at the highest dose activation, usual class: activators. hit rate 2.4% among 320,000; note: % of control where 0% means no effect; nearly all actives have a fitted effect of over 60% in size
#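 Huh7 cells stably carrying NPC1 promoter–luciferase, plated in Opti-MEM with 10% FBS for 2 h, were exposed to compound in DMSO for 24 h at 37 °C; luciferase reagent was added for 10 min and luminescence read.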
# SMN2 splice up: enhancers of SMN2 splice variant expression | HEK293 SMN2-luciferase splicing reporter, luminescence, 30-36 h | hit rate 2.8% among 210,000 | Potency, µM (top dose mostly 46.1 µM), inactives show top-dose activity change, positive = activation, usual class: activators; note: % of control where 0% means no effect; nearly all actives have a fitted effect of over 55% in size
#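 qHTS luciferase splicing reporter: luminescence rises when SMN2 exon 7 is included in transfected HEK293 cells. Compound exposure lasted 30-36 h at 37C, with 4.5 mM final sodium butyrate as control, followed by a ONE-Glo read.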
# FLuc counter: inhibits or activates purified firefly luciferase, miR-21 counter-screen | P08659 | purified FLuc, Km substrates, luminescence inhibition | Potency, µM (titrated, usually from 57.5 µM), without a hit: at the highest dose activity change, negative = inhibition, most hits filed as inhibitors | hit rate 6.9% among 360,000 | AID 588342;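 note: plate controls were vehicle for no effect and reference inhibitor for full effect; nearly all actives have a fitted effect of over 55% in size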
# Target sequence (P08659 whole entry, looked up): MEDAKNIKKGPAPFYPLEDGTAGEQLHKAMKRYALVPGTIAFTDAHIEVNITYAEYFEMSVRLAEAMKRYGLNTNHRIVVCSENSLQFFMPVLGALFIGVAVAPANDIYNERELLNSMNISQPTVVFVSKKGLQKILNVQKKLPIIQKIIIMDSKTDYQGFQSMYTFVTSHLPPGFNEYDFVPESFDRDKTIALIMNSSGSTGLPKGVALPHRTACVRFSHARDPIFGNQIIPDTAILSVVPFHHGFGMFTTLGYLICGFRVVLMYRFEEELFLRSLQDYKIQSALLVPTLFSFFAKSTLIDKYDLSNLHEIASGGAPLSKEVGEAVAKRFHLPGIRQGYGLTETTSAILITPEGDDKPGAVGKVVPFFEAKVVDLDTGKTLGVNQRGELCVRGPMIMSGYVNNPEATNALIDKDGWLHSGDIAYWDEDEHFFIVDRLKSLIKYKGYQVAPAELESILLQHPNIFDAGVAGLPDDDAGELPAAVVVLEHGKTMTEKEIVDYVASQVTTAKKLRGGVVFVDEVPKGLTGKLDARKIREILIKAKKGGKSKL
#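 Biochemical qHTS of compounds, final roughly 60 µM downward over six points, against 10 nM purified firefly luciferase using Km concentrations of substrates (10 uM D-luciferin, 10 uM ATP) in Tris acetate pH 7.5 buffer; luminescence output.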
# Starred values were filed as active, the others as inactive; ? = inconclusive; . = no result shown; [ ] = dose if it differs, or a comment. Calls come from the whole dose curve; as a rule, active = well fitted curve in the direction sought with a large enough effect; inconclusive = small, poorly fitted or top-dose-only effect, or another doubt; inactive = no such curve, though single readings can be large; an effect the other way counts as inactive or inconclusive. Potency is the fitted concentration of half-maximal effect.
SMILES,ELG1 genotoxic,Rab9 promoter act,KinaseGlo FLuc,NPC1 promoter act,SMN2 splice up,FLuc counter
O=C(NCc1ccco1)/C(=C/c1ccc(C(F)(F)F)cc1)c1nc2ccccc2[nH]1,?,15%,-6%,10%,25%,12µM*
CN(CC(=O)Nc1ccc(F)cc1)CC(=O)N1CCCC1,-2%,-5%,.,-13%,.,0%
COc1ccc(CCNC(=S)N2CCC(C(=O)c3ccc(F)cc3)CC2)cc1OC,-8%,-24%,-5%,-18%,-65%,-5%
Cc1ccc(N=Nc2c(O)n(CN3CCOCC3)c3ccccc23)cc1,3.7µM*,0.4µM*,-6%,1.4µM*,22µM*,2.7µM*
N/C(=N\OC(=O)c1ccc(Cl)cc1)c1ccc(Cl)cc1,?,?,-7%,?,?,3µM*
COC(=O)N[C@@H](c1cccc(C)c1)[C@@H](C)[N+](=O)[O-],.,.,0%,.,1%,.
COc1ccc(C2NC(=O)C(C#N)=C(S)N2c2cccc(C)c2)cc1OC (stereo not given),-2%,-8%,0%,-9%,-3%,?
Cc1ccc(-n2c(C)cc(C(=O)COC(=O)c3ccc[nH]c3=O)c2C)cc1,?,0.4µM*,-5%,0.32µM*,2.5µM*,2.7µM*
CC(C)=NNc1nc(-c2ccc([N+](=O)[O-])cc2)cs1,9%,12%,0%,7%,-26%,?
CNc1snc(C)c1C(=O)OCC(=O)NCc1ccccc1OC,-5%,.,.,.,.,.
O=C(N[C@H]1CCCc2ccccc21)O[C@@H]1C(=O)c2cc(Br)ccc2O[C@H]1c1ccc2c(c1)OCO2,.,.,1%,.,-1%,.
O=C(COC(=O)C1CCCCC1)Nc1ccc(N2CCCCC2)cc1,6%,14%,0%,16%,-6%,21µM*
c1ccc2c(c1)Cn1nnnc1-2,-6%,13%,-3%,17%,-7%,5%
CCC(=O)N1c2ccccc2[C@@H](N(C(C)=O)c2ccccc2)C[C@H]1C,23µM*,14%,2%,2%,7.9µM*,0%
CS(=O)(=O)c1ccccc1C(=O)Nc1cccc(-c2nc3ccccc3o2)c1,-6%,-1%,.,-4%,.,11µM*
CCc1cccc(NC(=O)Cn2c(=O)n(CC(=O)NCCc3ccccc3)c(=O)c3ccccc32)c1,.,.,.,.,-1%,-6%
CC(=O)Nc1ccccc1C(=O)C(=O)O,1%,0%,1%,2%,4%,-2%
CC(=O)c1ccc(N2CCN(C(=O)C3CCN(S(=O)(=O)c4c(C)noc4/C=C/c4ccccc4F)CC3)CC2)cc1,.,.,.,.,.,-9%
CCOc1ccc(-c2nc3ccccc3c(=O)o2)cc1,?,1.4µM*,-23%,3.5µM*,16µM*,0.43µM*
COc1ccccc1C(=O)NN1C(=O)/C(=C/c2cccn2C)SC1=S,0%,0%,.,7%,.,?
CC(=O)Nc1ccc(NC(=O)CSc2cn(CC(=O)N(C(C)C)C(C)C)c3ccccc23)cc1,.,.,.,.,.,0%
Cc1c(C)c2ccc(OCC(=O)NCc3ccccn3)cc2oc1=O,8%,3%,.,-5%,.,4%
Cc1cccc(NC(=O)CSc2nnc(-c3ccccc3C)o2)c1,?,4µM*,-1%,?,13µM*,0%
COc1ccc(NC(=O)c2cnn(-c3ccccc3)c2C)cc1,?,0.4µM*,.,2.5µM*,.,3.8µM*
COc1ccccc1OCC(=O)N(Cc1ccco1)Cc1ccccc1F,.,.,.,.,-8%,-14%
SMILES,ELG1 genotoxic,Rab9 promoter act,KinaseGlo FLuc,NPC1 promoter act,SMN2 splice up,FLuc counter
COc1ccc(N/N=C/c2c(C(=O)O)ccc3ccccc23)cc1,6%,-38%,.,-38%,.,9.5µM*
Cc1ccc2scc(N3CCN(c4cccc(C(F)(F)F)c4)CC3)c(=O)c2c1,.,.,.,.,.,-7%
N#Cc1c(NC(=O)CSc2nnnn2C2CCCCC2)sc2c1CCCC2,0%,-2%,.,7%,.,2%
O=C(COC(=O)c1cc(Cl)nc2ccccc12)c1ccc(Cl)cc1,-1%,0%,4%,-2%,-7%,?
CC(=O)Nc1cc(-c2nn(C)c(=O)c3ccccc23)ccc1N1CCCCC1,9%,-3%,-2%,-2%,6%,5%
Oc1ccc(-c2nc3ccc4ccccc4c3c3c2CCC3)cc1O,9%,1%,-1%,-2%,-18%[1.84 µM],24µM*
CC(C)CCOCC(=O)Nc1cccc(C(=O)O)c1,?,0.5µM*,-4%,0.71µM*,14µM*,5.4µM*
COc1ccccc1NC(=O)Nc1nnc(C(C)C)s1,?,?,0%,?,22µM*,17µM*
Fc1cccc(Cl)c1-c1nnc2ccc3ccccc3n12,5%,-8%,-3%,-8%,-51%,19µM*
O=C(Nc1cccc(Cl)c1)c1cnccn1,14%,25%,.,3%,.,-12%
Cc1ccc(Nc2nc3ccccc3s2)c(C)c1,2.1µM*,1.3µM*,-2%,2µM*,2.5µM*,0.6µM*
O=C(O)c1ccc(N/N=C/c2cc3ccccc3nc2Cl)cc1,?,2µM*,.,1.4µM*,.,0.76µM*
CC(/C=N/NC(=O)c1cccs1)=C\c1ccco1,9.2µM*,1.4µM*,-18%,3.2µM*,11µM*,6µM*
Cc1ccc(C2=N/C(=C\c3cccs3)C(=O)N2Nc2ccccc2)cc1,-2%,15%,1%,0%,-1%,-20%
C/C(=N\NC(=O)c1csc(C)c1C)c1ccco1,6.5µM*,2.2µM*,?,4µM*,11µM*,7.6µM*
COc1ccccc1N(CC(=O)Nc1cc(C)cc(C)c1)S(C)(=O)=O,.,.,.,.,-8%,-6%
CC(C)c1ccc(NC(=O)c2cc(Br)ccc2Br)cc1,3%,14%,-2%,14%,4%,?
CC(=O)c1ccc(N2CCN(C(=O)c3cc(-c4cccnc4)nc4ccc(Br)cc34)CC2)cc1,-9%,0%,-1%,2%,-19%,11µM*
Cn1c(CCNC(=O)c2ccco2)nc2cc(NC(=O)c3ccccc3)ccc21,15%,?,.,?,.,17µM*
CC1CN(c2c(F)c(N)c3c(=O)c(C(=O)O)cn(C4CC4)c3c2F)CC(C)N1 (stereo not given),.,.,-2%[39.9 µM],.,.,.
O=C(Nc1ccc2c(c1)OCO2)c1ccccc1,?,1.1µM*,.,1.8µM*,.,9.5µM*
Cc1ccc(NC(=S)N(CCC(C)C)C(C)c2ccncc2)c(Cl)c1 (stereo not given),-3%,-2%,.,-4%,.,5%
N#C/C(=C/c1ccc(N2CCOCC2)o1)c1ccc(Cl)cc1,?,2.8µM*,-1%,3.5µM*,?,8.5µM*
O=C(Nc1cccc(OCc2cc(=O)n3ccccc3n2)c1)Nc1cccc(C(F)(F)F)c1,.,.,.,.,.,-7%
CCCS(=O)(=O)NCCc1csc2nc(-c3ccc(OC)cc3)nn12,.,.,.,.,.,-19%

# Source: PubChem (National Center for Advancing Translational Sciences (NCATS))
